Screening results as filed in PubChem BioAssay.
Shown are actives, neighbours in structure and some others; about 4.1% of the full set was active somewhere.
Peg3 prom inh = Peg3 promoter-driven luciferase inhibitors, primary screen, cell-based, HeLa, luciferase luminescence | AID 588405, 2011 | inhibition, % at 20 µM | HeLa PEG-Prom luciferase reporter, overnight | 1.7% of 360,000 active;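 active = inhibition of at least 50% at 20 µM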
TRPM1 prom inh = inhibitors of MITF-dependent TRPM1 promoter reporter, primary screen, cell-based, SK-MEL-5, single point, luciferase. inhibition, % at 12.5 µM. SK-MEL-5 TRPM1 promoter luciferase, 24 h. AID 488899, 2010. 0.83% of 330,000 active;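 active = mean inhibition across replicates of 60% or more, whatever share of single replicates reaches that level; inconclusive = some that reach 60%, reason not given; inactive = mean inhibition across replicates below 60%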
TWEAK Fn14 block = inhibitors of TWEAK-Fn14 signaling, primary screen, luciferase reporter cells, uHTS; TWEAK-stimulated Fn14 reporter cells, luciferase luminescence, 8 h; 2% of 360,000 active; inhibition, % at 10 µM; AID 1159606, 2016; in the data active = inhibition above about 50%
Shn3 3UTR inh = reduction of Shn3 3'UTR firefly luciferase signal, primary screen, Schnurri-3 inhibitor project, cell-based, Clone20 osteoblasts, set 2; Clone20 osteoblast Shn3 3'UTR firefly luciferase, 24 h; inhibition, % at 12.5 µM; 0.52% of 360,000 active;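 active = mean inhibition of at least 75% with every replicate also reaching 75%; inconclusive = mean inhibition at least 75% but some replicate below; inactive = mean inhibition below 75%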;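 note: 0% = median of neutral control wells and 100% = pilot-screen positive control compound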
TROY signal inh = inhibitors of TROY-driven NF-kB signaling, primary screen, Q293 LMP1-TROYcd cells, NF-kB luciferase, uHTS; 0.98% of 360,000 active; Q293 LMP1-TROYcd NF-kB luciferase reporter, 4 h; inhibition, % at 10 µM;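 active = compounds whose plate-normalised and pattern-corrected inhibition of the luciferase reporter signal at the single screening dose is 50% or more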
EBV LMP1 NFkB = EBV LMP1-driven NF-kappaB luciferase reporter inhibitors, primary screen, cell-based, luminescence, single point; LMP1-induced NF-kappaB luciferase reporter cells; inhibition, % at 12.5 µM; 0.69% of 350,000 active; in the data active = inhibition above about 41%; inconclusive = no clear call, values can overlap the other calls;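 note: 0% = neutral control wells and 100% = reference inhibitor control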
An asterisk follows results filed as active; ! = a repeat was not active.

What do the screens show for `Cc1c(S(=O)(=O)Nc2ccc3c(c2)OCCO3)cnn1C`?
Peg3 prom inh: 4; TRPM1 prom inh: -3; TWEAK Fn14 block: 37; Shn3 3UTR inh: -5; TROY signal inh: 0; EBV LMP1 NFkB: -8

Results for CC(NCc1ccc(-c2ccccc2)cc1)C(O)c1ccccc1 (configuration not stated) ?
Peg3 prom inh: 74*; TRPM1 prom inh: 12; TWEAK Fn14 block: -36; Shn3 3UTR inh: 4; TROY signal inh: 20; EBV LMP1 NFkB: 1

What do the screens show for `C#CCOC(=O)C[N+](C)(C)CC#Cc1ccccc1`?
Peg3 prom inh: 7; TRPM1 prom inh: -4; TWEAK Fn14 block: -1; Shn3 3UTR inh: 1; TROY signal inh: 2; EBV LMP1 NFkB: 0

How did O=C(Nc1ccc(F)cc1F)c1cc2nc3c(c(C(F)(F)F)n2n1)CCCC3 do in these assays?
Peg3 prom inh: -167; TRPM1 prom inh: -21; TWEAK Fn14 block: 73*; Shn3 3UTR inh: -41; TROY signal inh: 68*; EBV LMP1 NFkB: -15

How did O=C(Nc1ccccc1-c1ccccc1NC(=O)c1ccco1)c1ccco1 do in these assays?
Peg3 prom inh: 11; TRPM1 prom inh: 7; TWEAK Fn14 block: 66*; Shn3 3UTR inh: 7; EBV LMP1 NFkB: -2

What do the screens show for `Cc1cccc2sc(NNC(=O)c3ccc(S(=O)(=O)N4CCc5ccccc5C4)cc3)nc12`?
Peg3 prom inh: 61*; TRPM1 prom inh: 52; TWEAK Fn14 block: 44; Shn3 3UTR inh: 72; TROY signal inh: 29; EBV LMP1 NFkB: -19

Results for COC(=O)CSc1cccc2c1C(=O)CC2c1ccccc1 (configuration not stated) ?
Peg3 prom inh: -6; TRPM1 prom inh: -4; TWEAK Fn14 block: 0; Shn3 3UTR inh: -14; TROY signal inh: -17; EBV LMP1 NFkB: -1

How did CCc1nc2c(OCc3ccc(C#N)cc3)cccn2c1N(C)C(=O)C(C)C do in these assays?
Peg3 prom inh: -3; TWEAK Fn14 block: -2; Shn3 3UTR inh: 0; TROY signal inh: 12

What do the screens show for `COCCOc1ccc(C(F)(F)F)cc1NC(=O)COC(=O)c1cc([N+](=O)[O-])ccc1N1CCOCC1`?
Peg3 prom inh: -11; TRPM1 prom inh: 5; TWEAK Fn14 block: -15; Shn3 3UTR inh: 3; TROY signal inh: 0; EBV LMP1 NFkB: -7

How did CCN(CC)c1ccc(/C=N/NC(=O)c2ccc3nc[nH]c3c2)c(O)c1 do in these assays?
Peg3 prom inh: 21; TRPM1 prom inh: 58; TWEAK Fn14 block: -37; Shn3 3UTR inh: 92*; TROY signal inh: -5; EBV LMP1 NFkB: 53*

What do the screens show for `CN1CCCN(C(=O)CNC(=O)c2ccccc2Br)CC1`?
Peg3 prom inh: 0; TRPM1 prom inh: -2; TWEAK Fn14 block: 6; Shn3 3UTR inh: -14; TROY signal inh: 12; EBV LMP1 NFkB: -7

What do the screens show for `CCCC(=O)NCCCc1nc2ccccc2[nH]1`?
Peg3 prom inh: 10; TRPM1 prom inh: 9; TWEAK Fn14 block: 3; Shn3 3UTR inh: -23; TROY signal inh: -12; EBV LMP1 NFkB: 87*

How did N#Cc1c(N2CCCC(O)C2)nc(N)c2c(N)nc3c(c12)CC(=O)N3C12CC3CC(CC(C3)C1)C2 (configuration not stated) do in these assays?
Peg3 prom inh: 41; TRPM1 prom inh: 6; TWEAK Fn14 block: 76*; Shn3 3UTR inh: 7; TROY signal inh: 11; EBV LMP1 NFkB: -16

What do the screens show for `Cc1ccccc1CNC(=O)CCC(=O)N1CCOc2ccccc21`?
Peg3 prom inh: 7; TWEAK Fn14 block: 7; Shn3 3UTR inh: -6; TROY signal inh: -10; EBV LMP1 NFkB: -2

How did CCN(CC)S(=O)(=O)c1cc([N+](=O)[O-])ccc1NNC(=O)Nc1ccc(Cl)c(Cl)c1 do in these assays?
Peg3 prom inh: 49; TRPM1 prom inh: 38; TWEAK Fn14 block: 59*; TROY signal inh: 54*; EBV LMP1 NFkB: 46*

How did CN(C(=O)/C=C/c1ccc([N+](=O)[O-])s1)c1ccccc1 do in these assays?
Peg3 prom inh: 6; TRPM1 prom inh: 69*; TWEAK Fn14 block: 41; Shn3 3UTR inh: 5; TROY signal inh: -16; EBV LMP1 NFkB: -79

Results for COc1ccc(OCc2cc(C(=O)N3CCOCC3)no2)c(Cl)c1 ?
Peg3 prom inh: -315; TRPM1 prom inh: -83; TWEAK Fn14 block: 4; Shn3 3UTR inh: -158; TROY signal inh: -24; EBV LMP1 NFkB: -43

How did CC(=O)N1CCOc2ccc(S(=O)(=O)NCc3ccc(Cl)cc3)cc21 do in these assays?
Peg3 prom inh: -3; TRPM1 prom inh: -1; TWEAK Fn14 block: 2; Shn3 3UTR inh: 23; TROY signal inh: -7; EBV LMP1 NFkB: -5

What do the screens show for `CCCc1cc(=O)oc2c3c(cc(OCC(=O)N4CCC(C(=O)O)CC4)c12)OC(C)(C)CC3`?
Peg3 prom inh: 6; TWEAK Fn14 block: -16; Shn3 3UTR inh: -1; TROY signal inh: 1

Results for CNC(=O)c1cc(Oc2ccc(NC(=O)Nc3ccc(Cl)c(C(F)(F)F)c3)cc2)ccn1 ?
Peg3 prom inh: 49; TRPM1 prom inh: 17; TWEAK Fn14 block: 84*; Shn3 3UTR inh: 73; TROY signal inh: 62*; EBV LMP1 NFkB: 68*

What do the screens show for `Cc1ccc(-c2nn3c(C)nnc3s2)cc1NC(=O)c1ccc(-c2cccc(Cl)c2)o1`?
Peg3 prom inh: 3; TRPM1 prom inh: -11; TWEAK Fn14 block: 24; Shn3 3UTR inh: 16; TROY signal inh: -5; EBV LMP1 NFkB: 16

What do the screens show for `C=CCN(CC=C)C(=S)NC(=O)/C=C/c1ccc(C)cc1`?
Peg3 prom inh: -9; TRPM1 prom inh: 11; TWEAK Fn14 block: 63*; Shn3 3UTR inh: -6; TROY signal inh: 6; EBV LMP1 NFkB: -1

What do the screens show for `CCOc1ccc(NS(=O)(=O)c2cc(C(=O)N3CCN(C(C)=O)CC3)ccc2Cl)cc1`?
Peg3 prom inh: 9; TRPM1 prom inh: 12; TWEAK Fn14 block: 89*; Shn3 3UTR inh: -3; TROY signal inh: -1; EBV LMP1 NFkB: -1

Results for COc1ccc(CCN2CCC(Nc3nc4ccccc4n3Cc3ccc(F)cc3)CC2)cc1 ?
Peg3 prom inh: 82*; TRPM1 prom inh: 96*; TWEAK Fn14 block: -9; Shn3 3UTR inh: 14; TROY signal inh: 0; EBV LMP1 NFkB: -25

What do the screens show for `Cc1cccc(Oc2cc(NC(=O)c3ccccc3)cc([N+](=O)[O-])c2)c1`?
Peg3 prom inh: 39; TRPM1 prom inh: -4; TWEAK Fn14 block: 59*; Shn3 3UTR inh: 87*; TROY signal inh: 57*; EBV LMP1 NFkB: 11

What do the screens show for `COC(=O)CCn1c(C)cc(C(=O)COc2ccccc2C(N)=O)c1C`?
Peg3 prom inh: 3; TRPM1 prom inh: 12; TWEAK Fn14 block: 53*; Shn3 3UTR inh: 58; TROY signal inh: 23; EBV LMP1 NFkB: 6
